The record followed here is PubChem BioAssay (Tox21).

Structures are written as SMILES. Records with an inconclusive call do not appear. Where a call stands in place of a potency, no number is given. Active and inactive are the calls of the source. Unless noted, the call rests on the fitted dose curve.

Tested on in one assay: not listed separately
Briefly: qHTS assay to identify small molecule antagonists of the estrogen receptor beta (ER-beta) signaling pathway - cell viability counter screen (AID 1259382; active means well fitted cell-killing curve with a large enough effect in the repeat runs; further: nearly all actives have a fitted effect of over 55% in size; further: potency means the concentration at half of the fitted maximal effect). The settings on record: ER-beta-UAS-bla HEK293T viability, CellTiter-Glo luminescence, 16 h; series mostly up to 92.4 µM. In short, it runs like this:
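Luminescent ATP read-out (CellTiter-Glo, 30 min, RT) taken in the same wells as the bla reporter assay. HEK293T ER-beta-UAS-bla cells in 2% charcoal-stripped FBS were exposed to compounds with 1nM E2 for 16 hr at 37C.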
Regarding `C=CC(=O)NC(C)C`, the Potency entry was “inactive”.

With `CCCCCCCCCCCCCCCC(=O)OCC`, the Potency result is “inactive”.

On to `CC(C)(C)C1(CCc2ccc(Cl)cc2)CO1` (configuration not stated), for which the Potency entry is “inactive”.

For the molecule `CC(=O)Oc1cccc(O)c1`, the Potency entry is “inactive”.

As to `CC(C)(C)S`, the Potency entry was “inactive”.

Consider `CC[C@H]1OC(=O)[C@H](C)[C@@H](O[C@H]2C[C@@](C)(OC)[C@@H](O)[C@H](C)O2)[C@H](C)[C@@H](O[C@@H]2O[C@H](C)C[C@H](N(C)C)[C@H]2O)[C@](C)(O)C[C@@H](C)/C(=N\OCOCCOC)[C@H](C)[C@@H](O)[C@]1(C)O`, for which the Potency result is “inactive”.

As for `FC(F)(F)C(F)(F)C(F)(F)C(F)(F)CCI`, the Potency entry was “inactive”.

Consider `C=Cc1ccc(OC(C)=O)cc1`, for which the Potency result is “inactive”.

Take `CCCCCCCC(=O)OCCCCCC`: the Potency entry is “inactive”.

On to `O=C(O)CCC(=O)OC[C@@H](NC(=O)C(Cl)Cl)[C@H](O)c1ccc([N+](=O)[O-])cc1`, for which the Potency result is “inactive”.

Take `O=C1[C@@H]2[C@H]3CC[C@H](C3)[C@@H]2C(=O)N1CCCCN1CCN(c2ncccn2)CC1`: the Potency entry was “inactive”.

For `CC(=O)C(=O)CC(C)C`, the Potency entry is “inactive”.

`C1CCCCC1`: the Potency result was “inactive”.

In the case of `O=C1OC(=O)c2c(Br)c(Br)c(Br)c(Br)c21`, the Potency result is “inactive”.

For the molecule `O=C(NS(=O)(=O)/C=C/c1ccccc1)c1ccc(F)cc1Cl`, the Potency result is “inactive”.

With `CN1CCCN(C(c2ccccc2)c2ccc(Cl)cc2)CC1` (configuration not stated), the Potency is 13.3 µM (active).

Regarding `CNc1c2c(nn1C)CCCC2`, the Potency entry is “inactive”.

As for `CCCCC[C@H](O)/C=C/[C@H]1[C@H](O)CC(=O)[C@@H]1C/C=C\CCCC(=O)O`, the Potency entry is “inactive”.

`CCSC(=O)N(CC)CC`: the Potency result was “inactive”.

With `COC(C)(C)OC`, the Potency entry was “inactive”.

In the case of `c1ccc(CCCc2ccncc2)cc1`, the Potency entry was “inactive”.

With `O=C(O)CCC(=O)c1ccc(-c2ccccc2)cc1`, the Potency result is “inactive”.

Regarding `CCN(CC)c1cccc(O)c1`, the Potency result is “inactive”.

Turning to `O=C1NC(=O)c2cccc3cccc1c23`, the Potency result is “inactive”.

With `CC(C)c1ccc(C(=O)N=C(N)N)cc1S(C)(=O)=O`, the Potency result was “inactive”.

As to `Cc1ccc2c(c1)CCCN2`, the Potency result is “inactive”.

In the case of `CC(C)(O)CCc1ccccc1`, the Potency result was “inactive”.

In the case of `CCN(CC)C(=O)/C(C#N)=C/c1cc(O)c(O)c([N+](=O)[O-])c1`, the Potency result is “inactive”.

For the next assay, the target named is Estrogen receptor (Homo sapiens) (UniProt P03372). Briefly: qHTS assay to identify small molecule agonists of the estrogen receptor alpha (ER-alpha) signaling pathway in the presence of an antagonist (AID 1259383). Further: top concentration of the series differs between compounds; nearly all actives have a fitted effect of over 15% in size. The settings on record: VM7Luc4E2 cells, ERE-luciferase, +ICI-182,780, 22 h; series mostly up to 92.4 µM. The method in brief: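 Luciferase luminescence (ONE-Glo, 30min at room temperature) measured in VM7Luc4E2 cells after 22hr compound exposure at 15 concentrations, with 10.0nM ICI-182,780 final present; cells express endogenous ER-alpha and carry four EREs upstream of luciferase.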
Sequence of Estrogen receptor (Homo sapiens) (P03372 whole entry, looked up): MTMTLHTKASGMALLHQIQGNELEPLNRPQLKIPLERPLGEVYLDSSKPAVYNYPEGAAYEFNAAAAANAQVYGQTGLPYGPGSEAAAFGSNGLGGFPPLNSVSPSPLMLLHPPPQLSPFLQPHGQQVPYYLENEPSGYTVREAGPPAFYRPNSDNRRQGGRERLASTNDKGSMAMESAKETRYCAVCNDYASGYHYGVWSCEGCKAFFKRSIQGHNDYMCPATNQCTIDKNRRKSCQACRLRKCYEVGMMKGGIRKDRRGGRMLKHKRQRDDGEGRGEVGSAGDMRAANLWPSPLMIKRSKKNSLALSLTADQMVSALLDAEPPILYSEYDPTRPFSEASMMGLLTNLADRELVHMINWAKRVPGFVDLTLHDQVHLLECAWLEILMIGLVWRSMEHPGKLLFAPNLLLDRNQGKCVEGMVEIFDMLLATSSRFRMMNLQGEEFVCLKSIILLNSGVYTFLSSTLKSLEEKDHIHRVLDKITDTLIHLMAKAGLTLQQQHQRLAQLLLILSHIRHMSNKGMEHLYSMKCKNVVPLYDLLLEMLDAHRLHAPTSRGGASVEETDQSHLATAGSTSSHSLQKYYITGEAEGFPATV
For the molecule `C=CC(=O)NC(C)C`, the Potency entry is “inactive”.

Regarding `CCCCCCCCCCCCCCCC(=O)OCC`, the Potency entry was “inactive”.

As for `CC(C)(C)C1(CCc2ccc(Cl)cc2)CO1` (configuration not stated), the Potency result is “inactive”.

As to `CC(=O)Oc1cccc(O)c1`, the Potency entry was “inactive”.

On to `CC(C)(C)S`, for which the Potency entry was “inactive”.

As to `CC[C@H]1OC(=O)[C@H](C)[C@@H](O[C@H]2C[C@@](C)(OC)[C@@H](O)[C@H](C)O2)[C@H](C)[C@@H](O[C@@H]2O[C@H](C)C[C@H](N(C)C)[C@H]2O)[C@](C)(O)C[C@@H](C)/C(=N\OCOCCOC)[C@H](C)[C@@H](O)[C@]1(C)O`, the Potency entry is “inactive”.

For the molecule `FC(F)(F)C(F)(F)C(F)(F)C(F)(F)CCI`, the Potency entry is “inactive”.

As to `C=Cc1ccc(OC(C)=O)cc1`, the Potency result is “inactive”.

Regarding `NC(=O)c1ccccc1[N+](=O)[O-]`, the Potency result was “inactive”.

Consider `O=C1[C@@H]2[C@H]3CC[C@H](C3)[C@@H]2C(=O)N1CCCCN1CCN(c2ncccn2)CC1`, for which the Potency result was “inactive”.

Regarding `CC(=O)C(=O)CC(C)C`, the Potency result is “inactive”.

In the case of `O=C(NS(=O)(=O)/C=C/c1ccccc1)c1ccc(F)cc1Cl`, the Potency entry is “inactive”.

`CCCCC[C@H](O)/C=C/[C@H]1[C@H](O)CC(=O)[C@@H]1C/C=C\CCCC(=O)O`: the Potency result is “inactive”.

With `CCSC(=O)N(CC)CC`, the Potency entry was “inactive”.

Take `COC(C)(C)OC`: the Potency entry is “inactive”.

Turning to `CCN(CC)c1cccc(O)c1`, the Potency result is “inactive”.

As to `O=C1NC(=O)c2cccc3cccc1c23`, the Potency result was “inactive”.

For the molecule `CC(C)c1ccc(C(=O)N=C(N)N)cc1S(C)(=O)=O`, the Potency entry was “inactive”.

Regarding `Cc1ccc2c(c1)CCCN2`, the Potency result is “inactive”.

Take `CCN(CC)C(=O)/C(C#N)=C/c1cc(O)c(O)c([N+](=O)[O-])c1`: the Potency entry is “inactive”.

Tested on in the next assay: not listed separately
Briefly: qHTS assay to identify small molecule agonists or antagonists of the thyroid stimulating hormone receptor (TSHR) signaling pathway - wild type cell line counter screen (AID 1259384). Further: potency means the concentration at half of the fitted maximal effect. The settings on record: HEK293 wild type, cAMP HTRF counter-screen; series mostly up to 92.4 µM. The method in brief:
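Wild-type Hek293 cells, 800/well, 18 h at 37C, then compound with Ro20-1724 for 30 min RT. cAMP by HTRF (cAMP-d2/anti-cAMP cryptate), 1 h RT, fluorescence read. 15 concentrations, triplicates.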
A general note: Quantitative high-throughput screening tests each substance at several concentrations.
As to `C=CC(=O)NC(C)C`, the Potency result was “inactive”.

`CCCCCCCCCCCCCCCC(=O)OCC`: the Potency entry is “inactive”.

As for `CC(C)(C)C1(CCc2ccc(Cl)cc2)CO1` (configuration not stated), the Potency result was “inactive”.

As for `CC(=O)Oc1cccc(O)c1`, the Potency entry was “inactive”.

On to `CSCC[C@H](NC(=O)[C@H](Cc1c[nH]c2ccccc12)NC(=O)CCNC(=O)OC(C)(C)C)C(=O)N[C@@H](CC(=O)O)C(=O)N[C@@H](Cc1ccccc1)C(N)=O`, for which the Potency entry is “inactive”.

In the case of `O=C(Oc1ccccc1)c1ccc2ccccc2c1O`, the Potency result is “inactive”.

With `CC(C)(C)S`, the Potency entry is “inactive”.

`CC[C@H]1OC(=O)[C@H](C)[C@@H](O[C@H]2C[C@@](C)(OC)[C@@H](O)[C@H](C)O2)[C@H](C)[C@@H](O[C@@H]2O[C@H](C)C[C@H](N(C)C)[C@H]2O)[C@](C)(O)C[C@@H](C)/C(=N\OCOCCOC)[C@H](C)[C@@H](O)[C@]1(C)O`: the Potency result was “inactive”.

As to `FC(F)(F)C(F)(F)C(F)(F)C(F)(F)CCI`, the Potency result is “inactive”.

For the molecule `C=Cc1ccc(OC(C)=O)cc1`, the Potency entry is “inactive”.

For the molecule `CCCCCCCC(=O)OCCCCCC`, the Potency entry was “inactive”.

With `CCOC(=O)N1CCC(Nc2ccc(Cl)cc2N)CC1`, the Potency entry is “inactive”.

As to `NC(=O)c1ccccc1[N+](=O)[O-]`, the Potency result is “inactive”.

Turning to `O=C1[C@@H]2[C@H]3CC[C@H](C3)[C@@H]2C(=O)N1CCCCN1CCN(c2ncccn2)CC1`, the Potency entry is “inactive”.

Turning to `CC(=O)C(=O)CC(C)C`, the Potency result is “inactive”.

For `CCCCCCCC/C=C\CCCCCCCC(=O)OCCO`, the Potency result was “inactive”.

Turning to `C1CCCCC1`, the Potency result was “inactive”.

In the case of `O=C1OC(=O)c2c(Br)c(Br)c(Br)c(Br)c21`, the Potency entry is “inactive”.

Take `O=C(NS(=O)(=O)/C=C/c1ccccc1)c1ccc(F)cc1Cl`: the Potency result was “inactive”.

In the case of `CN1CCCN(C(c2ccccc2)c2ccc(Cl)cc2)CC1` (configuration not stated), the Potency result was “inactive”.

For the molecule `CNc1c2c(nn1C)CCCC2`, the Potency result was “inactive”.

In the case of `CCCCC[C@H](O)/C=C/[C@H]1[C@H](O)CC(=O)[C@@H]1C/C=C\CCCC(=O)O`, the Potency is 0.0174 µM (active).

Turning to `CCSC(=O)N(CC)CC`, the Potency result was “inactive”.

As to `COC(C)(C)OC`, the Potency result is “inactive”.

Turning to `c1ccc(CCCc2ccncc2)cc1`, the Potency entry is “inactive”.

Take `CCCCCCCC/C=C/C(=O)O`: the Potency entry was “inactive”.

For `O=C(O)CCC(=O)c1ccc(-c2ccccc2)cc1`, the Potency result was “inactive”.

`CCN(CC)c1cccc(O)c1`: the Potency entry was “inactive”.

Take `O=C1NC(=O)c2cccc3cccc1c23`: the Potency entry is “inactive”.

As for `CC(C)c1ccc(C(=O)N=C(N)N)cc1S(C)(=O)=O`, the Potency entry was “inactive”.

In the case of `O=C(CCS)OCC(COC(=O)CCS)(COC(=O)CCS)COC(=O)CCS`, the Potency result was “inactive”.

On to `Cc1ccc2c(c1)CCCN2`, for which the Potency entry is “inactive”.

Take `CC(C)(O)CCc1ccccc1`: the Potency entry was “inactive”.

In the case of `CCN(CC)C(=O)/C(C#N)=C/c1cc(O)c(O)c([N+](=O)[O-])c1`, the Potency entry was “inactive”.
